PubChem BioAssay (NCI)
This is part of a sample that, as a whole, favours compounds with a hit. Of some 83,000 tested, about 20% had one in any assay.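 How to read the values: 0–100, growth inhibition (40 = 60% inhibited); 0, no net growth; -100 to 0, cell death (-40 = 40% of starting cells died; -100 = all dead).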 Active and inactive are the calls of the source. How the source made its calls: active means growth percent below 10; inactive means the rest.

Columns and labels:
Assay in all cases: NCI-60 one-dose screen, 48 h (100 = growth as untreated, 0 = no growth, -100 = all killed)
Settings in all cases: 10 µM unless noted
[1] = test system: SR leukemia
[2] = test system: RPMI-8226 leukemia
[3] = test system: OVCAR-8 ovarian
[4] = test system: OVCAR-5 ovarian
[5] = test system: OVCAR-4 ovarian
[6] = test system: SK-OV-3 ovarian
[7] = test system: IGROV1 ovarian
[8] = test system: OVCAR-3 ovarian
[9] = test system: HS 578T breast
[10] = test system: NCI/ADR-RES ovarian
[11] = test system: T-47D breast
[12] = test system: MDA-MB-435 melanoma
[13] = test system: SW-620 colon
[14] = test system: MCF7 breast
[15] = test system: HCT-116 colon
[16] = test system: HCC-2998 colon
[17] = test system: KM12 colon
[18] = test system: BT-549 breast

Measured: growth

O=c1c2ccccc2sc2c(NCCN3CCOCC3)nc3ccccc3c12
active: [1] 3.91%
inactive: [2] 40.3% | [3] 58.8% | [4] 84.9% | [5] 65.6% | [6] 50.8% | [7] 66.2% | [8] 79.2% | [9] 52.7% | [10] 63.5% | [11] 52.2% | [12] 70.1% | [13] 18% | [14] 43.7% | [15] 42.5% | [16] 54.2% | [17] 30%

COc1cc(CN(c2ccc(Cl)cc2)C2OC(=O)c3ccccc32)cc(OC)c1OC (configuration not stated)
inactive: [1] 32.1% | [2] 70.9% | [3] 74.8% | [4] 63.5% | [5] 74.7% | [6] 62.7% | [7] 63.9% | [8] 48.8% | [9] 59.6% | [10] 55.9% | [11] 42.3% | [18] 44.8% | [13] 30.8% | [14] 31.3% | [15] 28% | [16] 73.8% | [17] 31.8%

COc1ccc(NC(=O)Nc2ccc(-c3ccc(OC)c(OC)c3)nc2C)cc1
inactive: [1] 57.3% | [2] 83.8% | [3] 47.4% | [4] 98% | [5] 29.5% | [6] 74.8% | [7] 77.1% | [8] 102% | [9] 40% | [10] 85% | [11] 60.4% | [18] 50.4% | [12] 65.2% | [14] 65.1% | [15] 49.4% | [16] 83.1% | [17] 45.3%

[2H]c1nc(Nc2ncc(F)c(-c3cc(F)c4nc(C)n(C(C)C)c4c3)n2)c([2H])c([2H])c1CN1CCN(CC)CC1
inactive: [1] 11.7% | [2] 34.7% | [3] 74.3% | [4] 49.8% | [5] 66.1% | [6] 35.7% | [7] 39.1% | [8] 73.1% | [9] 29.9% | [10] 71% | [11] 71.8% | [12] 51.9% | [13] 33.8% | [14] 25.9% | [15] 20.6% | [16] 64.1% | [17] 31.9%

CC(=S)Nc1ccccc1
inactive: [1] 103% | [2] 99.7% | [3] 94.5% | [4] 99.8% | [5] 95.4% | [6] 87.6% | [7] 89.8% | [8] 101% | [9] 98.7% | [10] 100% | [11] 100% | [12] 99.4% | [13] 96.8% | [14] 95% | [15] 104% | [16] 105% | [17] 106%

CCCCCCCCN(CCCCCCCC)CC(O)c1cc(-c2ccccc2)nc2ccc(OC)cc12 (configuration not stated)
active: [1] 5.05% | [2] 1.99% | [3] 8.91% | [15] 8.32%
inactive: [4] 101% | [5] 78.4% | [6] 103% | [7] 95.8% | [8] 66.6% | [9] 99.1% | [10] 13.4% | [11] 77% | [12] 60.1% | [13] 23.6% | [14] 67% | [16] 101% | [17] 82.9%

CCOc1ccc(NC2=C(Cl)C(=O)c3ccccc3C2=O)cc1
inactive: [2] 41.7% | [3] 62.7% | [4] 110% | [5] 91.9% | [6] 92.1% | [8] 43.5% | [9] 95.4% | [10] 98.5% | [11] 66.7% | [12] 67.1% | [14] 46.1% | [15] 80.6% | [16] 57.7% | [17] 72.9%
active: [1] -6.21% | [7] 0.21% | [13] -51.3%

CCN(CC)CCN1C(=O)c2c(c3c4ccccc4[nH]c3c3[nH]c4ccccc4c23)C1=O
inactive: [2] 74.9% | [3] 78.5% | [4] 88.7% | [5] 72% | [6] 83.1% | [7] 83.3% | [8] 95.4% | [9] 86.7% | [10] 71.3% | [11] 81.8% | [18] 83% | [12] 95.6% | [14] 62% | [15] 67% | [16] 53.1% | [17] 85.2%
active: [1] 4.92%

CSc1nc(N)nc2c1ncn2C
inactive: [1] 91.7% | [2] 96.4% | [3] 106% | [4] 100% | [5] 103% | [6] 90.4% | [7] 106% | [8] 100% | [9] 106% | [10] 98.8% | [11] 90.3% | [12] 102% | [13] 101% | [14] 96.7% | [15] 92.1% | [16] 99.8% | [17] 95.6%

COc1ccc(C(=O)NC(=O)Nc2ccc3c(c2)NC(=O)/C3=C\c2[nH]c(C)c(CCC(=O)O)c2C)c(F)c1
active: [3] 8.62% | [9] -5.02%
inactive: [1] 18.8% | [2] 13% | [4] 64.4% | [5] 77% | [6] 56.6% | [7] 43% | [8] 23.4% | [10] 88.7% | [11] 21.5% | [18] 11.2% | [12] 53.8% | [14] 45.3% | [15] 28.3% | [17] 15.5%

Cc1ccn2cc(Cc3cc(=O)oc4c3ccc3ccccc34)c(=O)nc2c1
inactive: [1] 92.7% | [2] 93.3% | [3] 100% | [4] 102% | [5] 101% | [6] 90.1% | [7] 97% | [8] 104% | [9] 95.2% | [10] 105% | [11] 85.8% | [12] 104% | [13] 103% | [14] 93.8% | [15] 101% | [16] 100% | [17] 101%

CCOc1ccc(-n2c(-c3cc(OC)c(OC)c(OC)c3)nnc2-c2ccc(OC)cc2N)cc1
inactive: [1] 19.3% | [2] 82.6% | [3] 64.5% | [4] 95.5% | [5] 74.7% | [6] 75.2% | [7] 57.2% | [8] 53.6% | [9] 77.7% | [10] 77.1% | [11] 43.4% | [18] 84% | [13] 67.2% | [14] 40.6% | [15] 63.7% | [16] 82.4% | [17] 37.8%

CC(C)(C)OC(=O)N1CCN(CCn2cc(C(F)(F)F)c3c(Cl)ncnc32)CC1
inactive: [2] 86.3% | [4] 108% | [5] 103% | [6] 96.9% | [8] 85.2% | [9] 82.5% | [10] 104% | [11] 90.3% | [18] 118% | [12] 47.1% | [14] 87.4% | [15] 12.1% | [17] 95.9%
active: [1] -17.8% | [3] -61.4% | [7] -69.5%

O=C(O)c1ccccc1C(=O)c1ccc(I)cc1
inactive: [1] 101% | [2] 97.7% | [3] 107% | [4] 107% | [5] 109% | [6] 96.4% | [7] 98.4% | [8] 107% | [9] 104% | [10] 97.5% | [11] 83.1% | [12] 107% | [13] 97.4% | [14] 92.1% | [15] 99.9% | [16] 102% | [17] 106%

COc1ccc(/C(=C/c2cc(OC)c(OC)c(OC)c2)[N+](=O)[O-])cc1
active: [1] -11.2% | [2] -18.6% | [7] -4.79% | [8] -54.3% | [11] 6.27% | [12] 7.21% | [13] -31% | [14] 1.7%
inactive: [3] 13.4% | [4] 98.6% | [5] 37.3% | [6] 91% | [9] 97.9% | [10] 33.8% | [15] 11.8% | [16] 91.5% | [17] 15.5%

c1nc(SC2=NCCN2)c2[nH]cnc2n1
active: [6] 8.1%
inactive: [1] 22% | [2] 29.2% | [3] 41% | [4] 48.5% | [5] 61.7% | [7] 64% | [8] 30.8% | [9] 79.4% | [10] 22.5% | [11] 21.8% | [12] 24% | [13] 58.5% | [14] 14% | [15] 37% | [16] 32.8% | [17] 47.2%

O=C(C[n+]1cccc(Br)c1)c1ccc2c(c1)CCCC2
inactive: [1] 99.3% | [2] 96% | [3] 108% | [4] 96.2% | [5] 114% | [6] 89.7% | [7] 101% | [8] 99.9% | [9] 105% | [10] 102% | [11] 91.6% | [12] 100% | [13] 103% | [14] 90.4% | [15] 88.2% | [16] 103% | [17] 108%
